Our source for the composite z-score and z-score values is PubChem BioAssay.

The nature of assay [1]: compounds binding Alexa647 anti-His antibody – biochemical, small-molecule microarray, 635 nm fluorescence, artefact control for SMM control protein annotation, primary screen (AID 1128).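 Note: score merges feature fluorescence with signal-to-noise for each printed compound spot.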 The conditions noted are these: higher = more signal.
Assay [2] relates to Human papillomavirus type 1a E7 protein (residues 1-88). The experiment in a line: HPV1a E7 small-molecule binders, primary screen, biochemical, small-molecule microarray, residues 1-88, 635 nm (AID 1129). The conditions noted are these: small-molecule microarray binding, fluorescence 635 nm; higher = more signal.
The target in assay [3] is Focal adhesion kinase 1 (Homo sapiens) (UniProt Q05397). Description: PTK2 protein binding on printed compound slides – biochemical, small-molecule microarray, 635/667 nm fluorescence, BSA, DTT, primary screen (AID 1130).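 Note: composite of spot emission at 667 nm and signal to noise over triplicate slides.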 The conditions noted are these: 635 nm fluorescence, higher = more signal.
The subject of assay [4] is Fibrinogen (Alexa647-labelled). The experiment in a line: Alexa647-fibrinogen binding to printed small molecules – biochemical, small-molecule microarray, 635/667 nm fluorescence, artefact control for SMM control-protein annotation, profiling panel (AID 1131).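 Note: z-score merges 667 nm fluorescence with per-spot signal-to-noise over triplicate slides.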 The conditions noted are these: fibrinogen-A647 binding fluorescence, higher = more signal.
Assay [5] addresses Follistatin (Homo sapiens) (UniProt P19883). Description: FST protein binding to printed compounds – biochemical, small-molecule microarray, 635/667 nm fluorescence, primary screen (AID 1132). The conditions noted are these: 635 nm fluorescence, higher = more signal.
The target of assay [6] is Fibroblast growth factor 2 (Homo sapiens) (UniProt P09038). Description: basic fibroblast growth factor binding to printed compounds – biochemical, small-molecule microarray, 635/667 nm fluorescence, primary screen (AID 1133). The conditions noted are these: FGF2, fluorescence 635/667, higher = more signal.
Assay [7] is described as follows: JC-1 mitochondrial potential readout, lung cancer cells – cell-based, A549, JC-1 fluorescence, basal, 24 h, 100 nL, profiling panel (AID 1138).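 Note: A549 lung adenocarcinoma cells under basal conditions with no added stimulus; test concentration not given here.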 The conditions noted are these: higher = more signal.
In a further assay the test system is Lefty1. Description: Lefty1 protein binding to printed compounds – biochemical, small-molecule microarray, 635/667 nm fluorescence, primary screen (AID 1139). The conditions noted are these: fluorescence 635/667, higher = more signal.
For assay [8], the system named is wheat germ agglutinin (Triticum aestivum), Alexa647-labelled. The experiment in a line: Alexa647-WGA lectin binding to printed small molecules – biochemical, small-molecule microarray, 635/667 nm fluorescence, artefact control for SMM control-protein annotation, profiling panel (AID 1140).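 Note: score merges 667 nm feature emission with signal to noise over triplicate slides.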 The conditions noted are these: WGA-A647 binding, 635 nm fluorescence, higher = more signal.

Assay [9] concerns the target Luciferin 4-monooxygenase (Photinus pyralis) (UniProt P08659). Description: inhibition of purified Photinus pyralis luciferase – biochemical, luminescence, purified enzyme, 2006 set, primary screen (AID 1141).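 Note: cell-free assay with purified firefly luciferase at 100 ng per well in PBS; test concentration not given here.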 The conditions noted are these: purified firefly luciferase, SteadyGlo luminescence, 30 min; higher = more signal, called active from +8 up or from −8 down.
Assay [10] has as its system Wnt5a (protein binding on small-molecule microarray). Description: small molecules binding Wnt5a protein – biophysical, small-molecule microarray, 635/667 nm fluorescence, primary screen (AID 1142).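 Note: fluorescence read at 667 nm with signal to noise per printed feature.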 The conditions noted are these: 635 nm fluorescence, higher = more signal.
Assay [11] can be described thus: ATP-based viability of Huh7 replicon cells – cell-based, CellTiter-Glo luminescence, basal, 48 h, cytotoxicity control for HCV replication inhibitor project, primary screen (AID 1143).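 Note: Huh7 hepatoma cells carrying a hepatitis C replication reporter with no stimulus; test concentration not given here.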 The conditions noted are these: higher = more signal, called active from +8 up or from −8 down. In general terms: In antiviral work, replicon cells carry a viral genome segment that copies itself.

Assay [12] can be described thus: Pseudomonas biofilm growth suppression – PAO1 strain, BacTiter-Glo luminescence, LB-PBS, primary screen (AID 1144). The conditions noted are these: P. aeruginosa PAO1 biofilm, 12 h, higher = more signal.
A short description of assay [13]: basal CRE-LacZ reporter activity in PC12 – cell-based, unstimulated, primary screen (AID 1145). The conditions noted are these: no forskolin, luminescence, 4.5 h, higher = more signal, called active from +8 up or from −8 down.
Assay [14] in a line: forskolin-driven CRE-LacZ activity in PC12 – cell-based, CRE-LacZ reporter, forskolin-stimulated, primary screen (AID 1146).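 Note: PC12 cells with 6xCRE LacZ reporter stimulated by forskolin 10 µM; beta-galactosidase reporter signal reflecting CREB driven transcription.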 The conditions noted are these: luminescence, 4.5 h, higher = more signal, called active from +8 up or from −8 down.
Assay [15] deals with Streptavidin (Streptomyces avidinii) (UniProt P22629). The experiment in a line: compounds binding control protein streptavidin – biophysical, small-molecule microarray, 635/667 nm fluorescence, artefact control for SMM compound annotation, primary screen (AID 1147).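 Note: signal reflects streptavidin binding to arrayed compounds as a control protein.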 The conditions noted are these: higher = more signal.
The nature of assay [16]: probe aInhba binding on compound microarray – biochemical, small-molecule microarray, 635/667 nm fluorescence, primary screen (AID 1148).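 Note: score merges 667nm spot fluorescence with signal-to-noise for antibody binding to printed compounds.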 The conditions noted are these: higher = more signal.
Assay [17] addresses Torsin-1A (Homo sapiens) (UniProt O14656). The experiment in a line: TOR1A wild-type binding on microarray – cell lysate, small-molecule microarray, lysate, 635/667 nm, primary screen (AID 1149). The conditions noted are these: COS7 hTOR1A-WT lysate, 635 nm fluorescence, higher = more signal.
Assay [18] has the same target. Description: torsin A mutant lysate binding on microarrays – cell lysate, small-molecule microarray, COS7 lysate, 635/667 nm fluorescence, primary screen (AID 1150).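 Note: score pools 667 nm emission and signal to noise measuring lysate protein binding.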 The conditions noted are these: COS7 hTOR1A mutant lysate, 635 nm fluorescence, higher = more signal.
The test system of assay [19] is Sonic hedgehog protein (Shh). The experiment in a line: Sonic hedgehog microarray binding compounds – biochemical, small-molecule microarray, 635/667 nm fluorescence, primary screen (AID 1151).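 Note: Shh protein binding to compounds spotted on small-molecule microarray slides; score combines spot fluorescence intensity with signal-to-noise across triplicate slides.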 The conditions noted are these: 635 nm fluorescence, higher = more signal.

Several values for one entry are separate records, joined by “and”; a condition that tells them apart may be missing. Identical values can stand only once. Activity calls are given as the source filed them. Unless noted, the rule behind the calls is not given here.

Chain of Follistatin (Homo sapiens) (P19883 whole entry, looked up): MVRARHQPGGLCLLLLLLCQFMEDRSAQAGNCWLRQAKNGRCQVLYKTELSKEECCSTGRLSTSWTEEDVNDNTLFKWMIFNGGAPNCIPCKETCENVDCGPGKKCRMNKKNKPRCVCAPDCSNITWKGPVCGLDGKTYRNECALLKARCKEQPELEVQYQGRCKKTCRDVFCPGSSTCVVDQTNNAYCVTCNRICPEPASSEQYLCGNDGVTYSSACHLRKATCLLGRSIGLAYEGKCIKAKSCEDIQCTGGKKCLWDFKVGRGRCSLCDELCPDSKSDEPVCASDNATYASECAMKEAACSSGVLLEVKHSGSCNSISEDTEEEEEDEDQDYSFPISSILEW
Chain of Fibroblast growth factor 2 (Homo sapiens) (P09038 whole entry, looked up): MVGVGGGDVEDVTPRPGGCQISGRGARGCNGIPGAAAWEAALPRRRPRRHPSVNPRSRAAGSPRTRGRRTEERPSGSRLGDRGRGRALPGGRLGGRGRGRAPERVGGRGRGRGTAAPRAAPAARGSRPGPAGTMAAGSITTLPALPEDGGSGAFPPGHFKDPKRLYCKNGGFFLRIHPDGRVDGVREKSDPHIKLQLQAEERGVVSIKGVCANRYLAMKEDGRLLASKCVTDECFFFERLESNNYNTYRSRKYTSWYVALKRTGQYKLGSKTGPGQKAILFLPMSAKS
Chain of Luciferin 4-monooxygenase (Photinus pyralis) (P08659 whole entry, looked up): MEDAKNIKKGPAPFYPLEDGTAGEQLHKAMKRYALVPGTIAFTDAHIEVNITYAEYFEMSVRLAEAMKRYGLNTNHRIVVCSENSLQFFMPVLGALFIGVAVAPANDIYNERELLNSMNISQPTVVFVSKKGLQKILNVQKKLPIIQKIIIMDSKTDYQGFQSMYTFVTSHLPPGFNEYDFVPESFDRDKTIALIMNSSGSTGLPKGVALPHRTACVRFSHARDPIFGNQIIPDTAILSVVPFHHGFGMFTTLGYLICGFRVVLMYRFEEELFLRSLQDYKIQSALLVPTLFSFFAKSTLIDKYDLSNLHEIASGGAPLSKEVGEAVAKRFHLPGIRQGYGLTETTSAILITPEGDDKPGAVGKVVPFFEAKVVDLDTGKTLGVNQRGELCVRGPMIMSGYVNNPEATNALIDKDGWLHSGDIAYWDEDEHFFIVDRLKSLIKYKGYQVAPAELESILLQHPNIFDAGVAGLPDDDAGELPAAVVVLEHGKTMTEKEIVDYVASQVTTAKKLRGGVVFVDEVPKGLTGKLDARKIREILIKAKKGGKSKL
Chain of Torsin-1A (Homo sapiens) (O14656 whole entry, looked up): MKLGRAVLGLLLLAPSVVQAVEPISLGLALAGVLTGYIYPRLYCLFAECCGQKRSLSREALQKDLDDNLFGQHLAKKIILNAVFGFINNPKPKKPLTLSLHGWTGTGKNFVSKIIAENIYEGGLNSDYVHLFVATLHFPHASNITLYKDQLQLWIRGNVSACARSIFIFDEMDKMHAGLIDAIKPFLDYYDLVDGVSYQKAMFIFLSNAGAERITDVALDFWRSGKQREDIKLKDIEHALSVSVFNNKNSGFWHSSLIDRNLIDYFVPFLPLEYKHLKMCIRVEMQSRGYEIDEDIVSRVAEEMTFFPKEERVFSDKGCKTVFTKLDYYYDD
Chain of Focal adhesion kinase 1 (Homo sapiens) (Q05397 whole entry, looked up): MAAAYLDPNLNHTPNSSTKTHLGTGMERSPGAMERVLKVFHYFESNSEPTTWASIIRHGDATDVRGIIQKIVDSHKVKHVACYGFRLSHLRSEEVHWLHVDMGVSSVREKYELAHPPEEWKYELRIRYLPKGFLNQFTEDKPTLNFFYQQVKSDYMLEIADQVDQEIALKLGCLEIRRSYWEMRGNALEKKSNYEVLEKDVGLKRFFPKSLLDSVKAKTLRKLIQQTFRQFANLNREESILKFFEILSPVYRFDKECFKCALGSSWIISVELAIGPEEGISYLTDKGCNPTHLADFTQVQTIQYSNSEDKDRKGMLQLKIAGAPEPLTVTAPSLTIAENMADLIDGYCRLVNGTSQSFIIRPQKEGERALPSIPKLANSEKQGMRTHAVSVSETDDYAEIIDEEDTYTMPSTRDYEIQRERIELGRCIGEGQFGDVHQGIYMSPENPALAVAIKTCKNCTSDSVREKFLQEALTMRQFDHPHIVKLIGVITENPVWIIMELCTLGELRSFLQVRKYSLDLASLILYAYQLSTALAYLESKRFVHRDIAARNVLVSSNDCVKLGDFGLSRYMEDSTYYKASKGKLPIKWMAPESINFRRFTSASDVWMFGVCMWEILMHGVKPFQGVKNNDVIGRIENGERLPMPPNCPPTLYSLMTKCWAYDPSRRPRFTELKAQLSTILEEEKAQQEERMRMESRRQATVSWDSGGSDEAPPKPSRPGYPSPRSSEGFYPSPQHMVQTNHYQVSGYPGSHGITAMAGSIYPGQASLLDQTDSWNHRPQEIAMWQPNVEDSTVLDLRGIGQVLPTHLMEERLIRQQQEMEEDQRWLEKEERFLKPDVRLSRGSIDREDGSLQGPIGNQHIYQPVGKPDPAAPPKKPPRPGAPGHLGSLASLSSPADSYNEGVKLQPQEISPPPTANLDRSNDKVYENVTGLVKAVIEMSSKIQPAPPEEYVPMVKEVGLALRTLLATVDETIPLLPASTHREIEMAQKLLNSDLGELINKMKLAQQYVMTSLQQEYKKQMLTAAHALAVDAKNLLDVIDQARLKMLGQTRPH
Chain of Streptavidin (Streptomyces avidinii) (P22629 whole entry, looked up): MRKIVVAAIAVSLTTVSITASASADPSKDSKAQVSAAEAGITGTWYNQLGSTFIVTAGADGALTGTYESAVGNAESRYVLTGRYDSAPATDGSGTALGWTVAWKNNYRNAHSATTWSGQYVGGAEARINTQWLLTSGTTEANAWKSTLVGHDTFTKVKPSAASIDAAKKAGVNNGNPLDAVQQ

Regarding `C[N+](C)(C)CCCCNC(=O)[C@H]1C[C@H]2C(=O)N[C@@H](CCCC[N+](C)(C)C)C(=O)N2[C@H]1c1cccc(OCCO)c1`, the composite z-score is 1.98 and 1.03 in [1]; -0.166 and 0.848 in assay [2]; -0.389 and -0.117 in assay [3]; -0.816 and -0.179 in assay [4]; 1.49 and 1.53 in assay [5]; 1.93 and 1.73 in assay [6]. Further, the composite z-score with Lefty1 is 1.75 and 1.59; in assay [8], -1.07 and 1.04; in assay [10] it was 0.949 and 0.646; in assay [15], -0.853 and -0.0338; in [16] it was -0.025 and 0.0631; with Torsin-1A (Homo sapiens) [17], -1.08 and 1.03. Besides, the composite z-score is -0.879 and 2.09 with Torsin-1A (Homo sapiens) [18]; 2.21 and 2.31 in [19]. Moreover, the z-score was -0.59 and -0.114 in [7]; 0.254 (inactive) and 0.0887 (inactive) in assay [9]; -0.0036 (inactive) and -0.177 (inactive) in [11]; -0.281 (inactive) and 0.741 (inactive) in assay [12]; -0.667 (inactive) and -0.268 (inactive) in [13]; -0.393 (inactive) and -0.441 (inactive) in [14].
With `COC(=O)C1=C(C)N(Cc2ccccc2)[C@]23O[C@](C(=O)OC)(C(=O)N2[C@@H]1c1ccccc1)[C@H]1CCCC(=O)[C@H]13`, the composite z-score is 0.677 and 1.34 in [1]; 0.312 and 0.104 in assay [2]; -0.035 and 0.215 in assay [3]; 0.753 and 0.377 in [4]; 0.372 and 0.544 in assay [5]; 0.349 and 0.456 in assay [6]. The composite z-score is 0.784 and 0.694 with Lefty1; 0.528 and -0.124 in assay [8]; 0.04 and -0.0686 in assay [10]; 0.3 in assay [15]; 0.114 and -0.018 in assay [16]; 0.165 and 0.434 in the assay with Torsin-1A (Homo sapiens) [17]. In addition, the composite z-score in the assay with Torsin-1A (Homo sapiens) [18] is 0.815 and 0.262; in [19], 0.396 and 0.436. Also, the z-score in assay [7] was 0.455 and -0.75; in assay [9], -0.5 (inactive) and 0.264 (inactive); in assay [11], -3.29 (inactive) and -2.24 (inactive); in assay [12], -0.375 (inactive) and -1.01 (inactive); in [13], 0.563 (inactive) and 2.64 (inactive); in [14] it was -0.771 (inactive) and -0.693 (inactive).
`CO[C@@H]1COC(=O)CC=C[C@H](C)COC(=O)[C@H](C)NC(=O)CC=C[C@H]1C`: the composite z-score in [1] is 0.401; in [2], -0.375; in assay [3] it was -0.0308; in assay [4] it was -0.607; in [5], 1.11; in assay [6], 1.72. Further, the composite z-score is 1.03 in the assay on Lefty1; -0.587 in [8]; 0.144 in assay [10]; 0.477 in assay [15]; -0.208 in assay [16]; 0.919 in the assay with Torsin-1A (Homo sapiens) [17]. The composite z-score in the assay with Torsin-1A (Homo sapiens) [18] is 1.16; in assay [19], 1.19. Further, the z-score in assay [7] is 0.521; in [9], -0.394 (inactive); in assay [11] it was 0.178 (inactive); in assay [12], 0.213 (inactive); in assay [13] it was 1.24 (inactive); in assay [14], -0.218 (inactive).
On to `C[C@@H]1CN2[C@@H](CC[C@@H](C)[C@@H]2c2ccc(Br)cc2)C(=O)O1`, for which the composite z-score in assay [1] was 0.513 and -0.557; in assay [2] it was -1.13 and 0.142; in [3], -0.0732 and 0.591; in assay [4] it was -0.459 and -0.964; in assay [5] it was -0.138 and 0.0634; in assay [6], 0.0798 and 0.44. Further, the composite z-score with Lefty1 was -0.0013 and 0.133; in assay [8], -0.556 and 0.125; in assay [10], -0.174 and -0.0451; in assay [15], -0.404 and -0.145; in assay [16] it was -0.193 and 0.0506; in the assay with Torsin-1A (Homo sapiens) [17], -0.467 and 0.111. The composite z-score with Torsin-1A (Homo sapiens) [18] was 0.0914 and 0.0837; in assay [19], 0.486 and 0.218. Further, the z-score is 1.14 and 1.07 in [7]; -0.678 (inactive) and -1.36 (inactive) in assay [9]; 0.482 (inactive) and -0.656 (inactive) in assay [11]; 0.259 (inactive) and -1.1 (inactive) in assay [12]; 0.74 (inactive) and 2 (inactive) in [13]; 0.667 (inactive) and 0.0918 (inactive) in assay [14].
